Measurements reported in PubChem BioAssay AID1159580 (chemical genetic matrix, 2015).
Where “and” joins values, the source holds several entries; their conditions need not be identical. Identical values can stand only once. Hit rate of the full screen: of about 5,500 compounds, about 2,000 (36%) were called active. Roughly 18% stayed inconclusive and do not appear here. Cut-off read from the data, not from the text of the source: active = normalized growth mostly below about 0.91 (no sharp cut-off); inconclusive = no clear call, values can overlap the other calls; inactive = mostly above about 0.92. This is one part of the list.

Test: chemical genetic growth profiling, strain panel (AID 1159580);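 note: tested at 20 µM; growth read once vehicle control cultures reached saturation at 30 °C; 1 = growth at the plate median or of vehicle wells; lower values mean less growth of the strain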
Details: S. cerevisiae deletion strains, growth OD

Measured: normalized growth

CCS(=O)(=O)CCn1c([N+](=O)[O-])cnc1C
inactive: locus YAL013W, strain DEP1, active compounds read low 1.03 | locus YAL021C, strain ccr4, active compounds read low 0.999 | locus YAL026C, strain drs2, active compounds read low 0.995 | locus YAL030W, strain snc1, active compounds read low 1.01 | locus YBL061C, strain skt5, active compounds read low 1.01 | locus YBR009C, strain hhf1, active compounds read low 0.962 | locus YBR021W, strain FUR4, active compounds read low 1.01 | locus YBR023C, strain chs3, active compounds read low 0.998 | locus YBR171W, strain sec66, active compounds read low 1 | locus YBR229C, strain ROT2, active compounds read low 1.01 | locus YBR231C, strain swc5, active compounds read low 1 | locus YBR279W, strain paf1, active compounds read low 0.985 | locus YCL011C, strain gbp2, active compounds read low 1 | locus YCL016C, strain dcc1, active compounds read low 1.02 | locus YCL029C, strain bik1, active compounds read low 1.01 | locus YCL061C, strain MRC1, active compounds read low 1.01 | locus YCL069W, strain vba3, active compounds read low 0.974 | locus YCR088W, strain abp1, active compounds read low 0.986 | locus YDL005C, strain med2, active compounds read low 1.01 | locus YDL035C, strain GPR1, active compounds read low 1.04 | locus YDL040C, strain nat1, active compounds read low 0.995 | locus YDL074C, strain BRE1, active compounds read low 1.06 | locus YDL101C, strain DUN1, active compounds read low 1.01 | locus YDL134C, strain PPH21, active compounds read low 1 | locus YDL185W, strain tfp1, active compounds read low 1.02 | locus YDL192W, strain arf1, active compounds read low 1.01 | locus YDR001C, strain nth1, active compounds read low 0.991 | locus YDR069C, strain doa4, active compounds read low 0.977 | locus YDR101C, strain arx1, active compounds read low 1.01 | locus YDR137W, strain rgp1, active compounds read low 0.957 | locus YDR150W, strain NUM1, active compounds read low 1.02 | locus YDR159W, strain sac3, active compounds read low 0.965 | locus YDR162C, strain NBP2, active compounds read low 1.02 | locus YDR195W, strain ref2 0.952 | locus YDR297W, strain sur2, active compounds read low 1 | locus YDR318W, strain mcm21, active compounds read low 1.04 | locus YDR334W, strain swr1, active compounds read low 0.966 | locus YDR335W, strain msn5, active compounds read low 0.993 | locus YDR388W, active compounds read low 1.01 | locus YDR392W, strain spt3, active compounds read low 1.02 | locus YDR502C, strain sam2, active compounds read low 1.01 | locus YEL003W, strain gim4, active compounds read low 0.995 | locus YEL037C, strain rad23, active compounds read low 0.981 | locus YEL061C, strain CIN8 (second series), active compounds read low 0.998 | locus YEL061C, strain CIN8, active compounds read low 1.01 | locus YER015W, strain faa2, active compounds read low 1 | locus YER016W, strain bim1, active compounds read low 1.01 | locus YER110C, active compounds read low 1.02 | locus YER111C, strain swi4, active compounds read low 1.02 | locus YER155C, strain BEM2 (second series), active compounds read low 0.99 | locus YER155C, strain BEM2, active compounds read low 0.996 | locus YER167W, strain BCK2, active compounds read low 1.05 | locus YFR010W, strain ubp6, active compounds read low 0.967 | locus YGL078C, strain dbp3, active compounds read low 1 | locus YGL086W, strain mad1, active compounds read low 1.05 | locus YGL167C, strain pmr1, active compounds read low 0.994 | locus YGL173C, strain kem1, active compounds read low 1.02 | locus YGL227W, strain vid30, active compounds read low 1 | locus YGL240W, strain doc1, active compounds read low 0.977 | locus YGL248W, strain PDE1, active compounds read low 1 | locus YGL253W, strain hxk2, active compounds read low 0.997 | locus YGR078C, strain PAC10, active compounds read low 1.03 | locus YGR135W, strain pre9, active compounds read low 1.01 | locus YGR229C, strain SMI1, active compounds read low 1.02 | locus YGR252W, strain gcn5, active compounds read low 1.01 | locus YHR013C, strain ard1, active compounds read low 1.04 | locus YHR027C, strain rpn1, active compounds read low 1.01 | locus YHR030C, strain SLT2, active compounds read low 1.01 and 0.981 | locus YHR079C, strain IRE1 (second series), active compounds read low 1.02 | locus YHR079C, strain IRE1, active compounds read low 0.957 | locus YHR094C, strain hxt1, active compounds read low 1.01 | locus YHR129C, strain ARP1, active compounds read low 1.01 | locus YHR142W, strain chs7, active compounds read low 1.01 | locus YHR200W, strain rpn10, active compounds read low 1.02 | locus YIL066C, strain RNR3, active compounds read low 1.02 | locus YIL073C, strain SPO22, active compounds read low 1.1 | locus YIL125W, strain kgd1, active compounds read low 1.01 | locus YIR030C, strain dcg1, active compounds read low 1.01 | locus YJL092W, strain hpr5, active compounds read low 1 | locus YJL095W, strain BCK1 (second series), active compounds read low 0.989 | locus YJL095W, strain BCK1, active compounds read low 1.02 and 0.959 | locus YJL115W, strain asf1, active compounds read low 0.98 | locus YJL129C, strain trk1, active compounds read low 1 | locus YJL134W, strain LCB3, active compounds read low 1.01 | locus YJL154C, strain vps35, active compounds read low 0.984 | locus YJL164C, strain tpk1, active compounds read low 1 | locus YJL166W, strain qcr8, active compounds read low 0.996 | locus YJL168C, strain set2, active compounds read low 1.01 | locus YJL187C, strain SWE1 (second series), active compounds read low 1.01 | locus YJR043C, strain POL32, active compounds read low 1.08 | locus YJR066W, strain TOR1, active compounds read low 0.945
